According to PubChem BioAssay AID1159580 (chemical genetic matrix, 2015):
Among all 5,500 compounds or so, about 2,000 (36%) were called active. Roughly 18% stayed inconclusive and do not appear here. No stated cut-off is given here; in the data, active means normalized growth mostly below about 0.91 (no sharp cut-off); inconclusive means no clear call, values can overlap the other calls; inactive means mostly above about 0.92. The list shows a part of the results.

Experiment: chemical genetic growth profiling, strain panel (AID 1159580);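 further: tested at 20 µM; growth read once vehicle control cultures reached saturation at 30 °C; 1 = growth at the plate median or of vehicle wells; lower values mean less growth of the strain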
Conditions: S. cerevisiae deletion strains, growth OD

Measured: normalized growth

CC(=O)Oc1cc2c(c(C)c1OC(C)=O)CC1OC13C2(C)CCC1(C)C2CC(C)(C(=O)O)CCC2(C)CCC13C (configuration not stated)
inactive: locus YAL021C, strain ccr4, hits give low values 0.988 | locus YAL026C, strain drs2, hits give low values 1.04 | locus YAL030W, strain snc1, hits give low values 1.01 | locus YBL061C, strain skt5, hits give low values 1.04 | locus YBR009C, strain hhf1, hits give low values 1 | locus YBR021W, strain FUR4, hits give low values 0.99 | locus YBR023C, strain chs3, hits give low values 1.01 | locus YBR171W, strain sec66, hits give low values 1.02 | locus YBR229C, strain ROT2, hits give low values 1.01 | locus YBR231C, strain swc5, hits give low values 1.04 | locus YBR279W, strain paf1, hits give low values 1.02 | locus YCL011C, strain gbp2, hits give low values 1.01 | locus YCL016C, strain dcc1, hits give low values 1 | locus YCL029C, strain bik1, hits give low values 1.03 | locus YCL069W, strain vba3, hits give low values 1.03 | locus YCR088W, strain abp1, hits give low values 1.01 | locus YDL005C, strain med2, hits give low values 1.02 | locus YDL035C, strain GPR1, hits give low values 0.993 | locus YDL040C, strain nat1, hits give low values 1.02 | locus YDL074C, strain BRE1, hits give low values 1.02 | locus YDL101C, strain DUN1, hits give low values 1.01 | locus YDL185W, strain tfp1, hits give low values 1.04 | locus YDL192W, strain arf1, hits give low values 1.02 | locus YDR001C, strain nth1, hits give low values 1.01 | locus YDR069C, strain doa4, hits give low values 1.01 | locus YDR101C, strain arx1, hits give low values 1.03 | locus YDR137W, strain rgp1, hits give low values 1.02 | locus YDR159W, strain sac3, hits give low values 1.05 | locus YDR162C, strain NBP2, hits give low values 1 | locus YDR195W, strain ref2 1.02 | locus YDR297W, strain sur2, hits give low values 1.02 | locus YDR318W, strain mcm21, hits give low values 1.02 | locus YDR334W, strain swr1, hits give low values 1.01 | locus YDR335W, strain msn5, hits give low values 1.02 | locus YDR388W, hits give low values 1.02 | locus YDR392W, strain spt3, hits give low values 0.919 | locus YDR502C, strain sam2, hits give low values 1.01 | locus YEL003W, strain gim4, hits give low values 1.01 | locus YEL037C, strain rad23, hits give low values 1.01 | locus YEL061C, strain CIN8 (second series), hits give low values 1.02 | locus YEL061C, strain CIN8, hits give low values 1.01 | locus YER015W, strain faa2, hits give low values 1.02 | locus YER016W, strain bim1, hits give low values 1.02 | locus YER110C, hits give low values 1.03 | locus YER111C, strain swi4, hits give low values 1 | locus YER155C, strain BEM2 (second series), hits give low values 1.01 | locus YER155C, strain BEM2, hits give low values 0.99 | locus YER167W, strain BCK2, hits give low values 1.01 | locus YFR010W, strain ubp6, hits give low values 1.03 | locus YGL078C, strain dbp3, hits give low values 0.99 | locus YGL086W, strain mad1, hits give low values 1.02 | locus YGL167C, strain pmr1, hits give low values 1 | locus YGL173C, strain kem1, hits give low values 1.02 | locus YGL227W, strain vid30, hits give low values 1.02 | locus YGL240W, strain doc1, hits give low values 1.02 | locus YGL248W, strain PDE1, hits give low values 0.999 | locus YGL253W, strain hxk2, hits give low values 1.03 | locus YGR135W, strain pre9, hits give low values 1.03 | locus YGR252W, strain gcn5, hits give low values 0.989 | locus YHR013C, strain ard1, hits give low values 1.01 | locus YHR027C, strain rpn1, hits give low values 1.01 | locus YHR030C, strain SLT2, hits give low values 1.02 | locus YHR079C, strain IRE1 (second series), hits give low values 1.04 | locus YHR094C, strain hxt1, hits give low values 1.04 | locus YHR129C, strain ARP1, hits give low values 1.01 | locus YHR142W, strain chs7, hits give low values 1.01 | locus YHR200W, strain rpn10, hits give low values 1.04 | locus YIL066C, strain RNR3, hits give low values 0.998 | locus YIL073C, strain SPO22, hits give low values 1.02 | locus YIL125W, strain kgd1, hits give low values 1.01 | locus YIR030C, strain dcg1, hits give low values 1.04 | locus YJL092W, strain hpr5, hits give low values 1.02 | locus YJL095W, strain BCK1 (second series), hits give low values 1.03 | locus YJL095W, strain BCK1, hits give low values 0.998 | locus YJL115W, strain asf1, hits give low values 1.01 | locus YJL129C, strain trk1, hits give low values 1.02 | locus YJL134W, strain LCB3, hits give low values 1.01 | locus YJL154C, strain vps35, hits give low values 1.01 | locus YJL164C, strain tpk1, hits give low values 0.989 | locus YJL166W, strain qcr8, hits give low values 1.01 | locus YJL168C, strain set2, hits give low values 1.03 | locus YJL187C, strain SWE1 (second series), hits give low values 0.992 | locus YJR043C, strain POL32, hits give low values 1 | locus YKL009W, strain mrt4, hits give low values 0.927 | locus YKL068W, hits give low values 1.03 | locus YKL085W, strain MDH1 (second series), hits give low values 1 | locus YKL085W, strain MDH1, hits give low values 1 | locus YKL160W, strain elf1, hits give low values 1 | locus YKL190W, strain CNB1, hits give low values 1 | locus YKR001C, strain vps1, hits give low values 0.993 | locus YKR026C, strain gcn3, hits give low values 1.02 | locus YKR091W, strain srl3, hits give low values 1.01 | locus YLL001W, strain dnm1, hits give low values 1.03 | locus YLL026W, hits give low values 1.01 | locus YLL041C, strain sdh2, hits give low values 1.01 | locus YLR027C, strain aat2, hits give low values 1.01 | locus YLR039C, strain RIC1, hits give low values 0.893 | locus YLR058C, strain SHM2, hits give low values 1 | locus YLR102C, strain apc9, hits give low values 1.03 | locus YLR221C, strain rsa3, hits give low values 1.03 | locus YLR258W, strain gsy2, hits give low values 1.02 | locus YLR262C, strain YPT6 (second series), hits give low values 1.02 | locus YLR262C, strain YPT6, hits give low values 0.853 | locus YLR268W, strain sec22, hits give low values 1.04 | locus YLR320W, strain mms22, hits give low values 1.03 | locus YLR330W, strain CHS5, hits give low values 1.01 | locus YLR342W, strain FKS1 (second series), hits give low values 1 | locus YLR342W, strain FKS1, hits give low values 1.02 | locus YLR357W, strain rsc2, hits give low values 1.01 | locus YLR370C, strain arc18, hits give low values 1.01 | locus YLR371W, strain rom2, hits give low values 1.05 | locus YLR384C, strain iki3, hits give low values 1 | locus YLR418C, strain cdc73, hits give low values 1 | locus YML016C, strain PPZ1, hits give low values 1.01 | locus YML032C, strain rad52, hits give low values 1.03 | locus YML120C, strain ndi1, hits give low values 1.02 | locus YML124C, strain tub3, hits give low values 1.02 | locus YMR058W, strain fet3, hits give low values 1.03 | locus YMR078C, strain ctf18, hits give low values 1.04 | locus YMR125W, strain sto1, hits give low values 0.985 | locus YMR129W, hits give low values 1.01 | locus YMR205C, strain PFK2, hits give low values 0.988 | locus YMR223W, strain ubp8, hits give low values 1.05 | locus YMR231W, strain pep5, hits give low values 1.01 | locus YMR263W, strain SAP30, hits give low values 1.01 | locus YMR307W, strain GAS1, hits give low values 0.949 | locus YNL067W, strain RPL9B, hits give low values 1 | locus YNL071W, strain lat1, hits give low values 1.01 | locus YNL153C, strain GIM3, hits give low values 1 | locus YNL209W, strain ssb2, hits give low values 0.994 | locus YNL233W, strain BNI4, hits give low values 1.02 | locus YNL248C, strain rpa49, hits give low values 1.06 | locus YNL250W, strain rad50, hits give low values 1.02 | locus YNL271C, strain bni1, hits give low values 1.03 | locus YNL298W, strain CLA4, hits give low values 0.994 | locus YNL307C, strain MCK1, hits give low values 1.03 | locus YNL322C, strain KRE1 (second series), hits give low values 0.994 | locus YNR049C, strain mso1, hits give low values 1.04 | locus YNR052C, strain pop2, hits give low values 1.01 | locus YOL006C, strain TOP1, hits give low values 0.964 | locus YOL012C, strain htz1 1.11 | locus YOL147C, strain pex11, hits give low values 1.04 | locus YOR001W, strain rrp6, hits give low values 1.02 | locus YOR061W, strain CKA2, hits give low values 1.02 | locus YOR069W, strain VPS5, hits give low values 1.01 | locus YOR070C, strain gyp1, hits give low values 1.04 | locus YOR080W, strain dia2, hits give low values 1.02 | locus YOR083W, strain WHI5, hits give low values 1.01 | locus YOR106W, strain vam3, hits give low values 1.01 | locus YOR136W, strain idh2, hits give low values 1.02 | locus YOR144C, strain elg1, hits give low values 1.03 | locus YOR184W, strain ser1, hits give low values 0.994 | locus YOR265W, strain rbl2, hits give low values 1.01 | locus YOR270C, strain vph1, hits give low values 1.05 | locus YOR290C, strain snf2, hits give low values 0.994 | locus YOR316C, strain cot1, hits give low values 1.03 | locus YPL051W, strain arl3, hits give low values 1.02 | locus YPL055C, strain LGE1, hits give low values 1.01 | locus YPL078C, strain atp4, hits give low values 0.99 | locus YPL106C, strain sse1, hits give low values 1.03 | locus YPL240C, strain hsp82, hits give low values 1.01 | locus YPL241C, strain CIN2, hits give low values 1 | locus YPR119W, strain clb2, hits give low values 1.02 | locus YPR141C, strain kar3, hits give low values 1.02 | locus YPR163C, strain tif3, hits give low values 1.04 | locus YPR167C, strain met16, hits give low values 1.02 | strain wtn01, hits give low values 1.01
